PI4K2A inh: qHTS for small molecular inhibitors of PI4K2A. Phosphatidylinositol 4-kinase type 2-alpha (Homo sapiens), Q9BTU6. purified PI4K2A, ADP-Glo luminescence, 1 h; active compounds read low. activity change, negative = inhibition, % at 76.9 µM. 420,000 tested, 0.13% active; in the data active = activity change below about -50%; inconclusive = mostly about -30% to -49%;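 note: -100% = wells without enzyme as full effect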
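In this quantitative HTS, ADP production by PI4K2A was quantified luminescently after 1 h at ambient temperature; 100 microM adenosine served as plate-quality control.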
PI5P4Ka inh: qHTS for Inhibitors of phosphatidylinositol 5-phosphate 4-kinase (PI5P4K); PI5P4Kalpha enzyme, ADP-Glo luminescence, 60 min; active compounds read low; max response, %; 330,000 tested, 1.2% active; AID 652105, 2013; active = max response of -50% or lower; inconclusive = between -30% and -50%; inactive = -30% or higher; note: value at the top dose of about 77 µM
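Quantitative HTS of the MLSMR library against PI5P4Kalpha with substrate. ATP added last at 5 microM final; room temperature, 60 minutes. Remaining ATP depleted, ADP converted and read as luminescence.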
Pin1 inhibitor: qHTS Assay to Find Inhibitors of Pin1. Peptidyl-prolyl cis-trans isomerase NIMA-interacting 1 (Homo sapiens), Q13526. 390,000 tested, 0.009% active. Potency, µM (doses to about 115 µM), without a hit: top-dose activity, negative = inhibition, most hits filed as inhibitors. Pin1 FP peptide displacement, HiFluor488, 10 min. AID 504891, 2011; active = well fitted inhibition curve with a large enough effect in the polarisation, with a control signal flat, not every such curve was filed as active; inconclusive = small, poorly fitted or top-dose-only effect, or effect the other way, or a change in a side signal; inactive = no such curve, though single readings can be large or run the other way; the % refers to the polarisation; note: potency is the fitted concentration of half-maximal effect
PGK inhibitor: qHTS Assay to Find Inhibitors of Phosphoglycerate Kinase | PGK/GAPDH coupled, Kinase-Glo luminescence, 60 min | 380,000 tested, 0.043% active | Potency, µM (highest dose often 57.5 µM), for inactives: at the top dose activity change, negative = inhibition, most hits filed as inhibitors | AID 602233, 2012 | Phosphoglycerate kinase, glycosomal (Trypanosoma brucei brucei), P07378; note: potency is the fitted concentration of half-maximal effect; nearly all actives have a fitted effect of over 60% in size
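Luminescent ATP detection (Kinase-Glo Plus) follows a 60-minute room-temperature incubation, with wells lacking PGK as controls. Buffer: 100 mM TEA (pH 7.6), 5 mM MgCl2, 0.01% Tween-20. Coupling enzyme GAPDH (100 nM final) supplies unstable 1,3-BPG in-well.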
Tb PFK block: qHTS Assay to Find Inhibitors of T. brucei phosphofructokinase; Potency, µM (highest dose often 57.5 µM), for inactives: top-dose activity, negative = inhibition, actives largely listed as inhibitors; ATP-dependent 6-phosphofructokinase (Trypanosoma brucei brucei), O15648; 330,000 tested, 0.17% active; T. brucei PFK, ADP-Glo luminescence;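 note: potency is the fitted concentration of half-maximal effect; 0% = uninhibited 1x PFK enzyme wells and -100% = no-enzyme wells; nearly all actives have a fitted effect of over 60% in size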
Target sequence (O15648 whole entry, looked up): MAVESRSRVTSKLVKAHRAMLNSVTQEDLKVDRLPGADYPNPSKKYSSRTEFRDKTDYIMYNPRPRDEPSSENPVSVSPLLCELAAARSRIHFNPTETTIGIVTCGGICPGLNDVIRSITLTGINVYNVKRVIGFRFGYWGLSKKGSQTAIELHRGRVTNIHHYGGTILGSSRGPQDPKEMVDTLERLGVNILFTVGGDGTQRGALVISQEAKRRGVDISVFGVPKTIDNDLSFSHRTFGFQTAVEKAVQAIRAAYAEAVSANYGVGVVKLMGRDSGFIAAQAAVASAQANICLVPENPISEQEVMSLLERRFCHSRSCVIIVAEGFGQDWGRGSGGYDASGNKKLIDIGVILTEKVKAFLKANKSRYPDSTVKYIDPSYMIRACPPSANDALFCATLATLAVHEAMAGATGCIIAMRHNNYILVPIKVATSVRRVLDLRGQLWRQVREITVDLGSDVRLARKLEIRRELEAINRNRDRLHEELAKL
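Luminescent ADP detection (ADP-Glo, two-step: ATP depletion then ADP-to-ATP conversion for luciferase) reported PFK activity after 45 min room-temperature reaction of 1.25 nM enzyme with 0.5 mM F6P and 0.1 mM ATP at pH 8.0.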
Active calls of the source: *; [ ] = another dose, or the depositor's remark. Only a selection was taken, and hits are over-represented in it overall. Unless noted, calls come from the whole dose curve; as a rule, active = well fitted curve in the direction sought with a large enough effect; inconclusive = small, poorly fitted or top-dose-only effect, or another doubt; inactive = no such curve, though single readings can be large; an effect the other way counts as inactive or inconclusive. Unless noted, % is set by controls: 0 for no effect and ±100 for the full control effect.

Screening CC1CC(C)CN(C(=S)Nc2ccc3nc4n(c(=O)c3c2)CCCCC4)C1 (stereo unspecified) returned PI4K2A inh 3.2, PI5P4Ka inh -1.4, Pin1 inhibitor 4.3%, PGK inhibitor -7.1% and Tb PFK block -1.7%.
`C=C1C(=O)C=C2CN(C(=O)c3ccccc3)[C@@](Cc3ccc(F)cc3)(C(=O)OC)[C@@H]12` gave PI4K2A inh -11.4, PI5P4Ka inh -76.9*, Pin1 inhibitor 24.5%, PGK inhibitor 5.8% and Tb PFK block 5.6%.
COc1cc(/C=C2/C(=N)N3C(c4ccccc4)=CSC3=NC2=O)ccc1OCC(=O)O was read as PI4K2A inh -23.0, PI5P4Ka inh -52.4*, Pin1 inhibitor -19.6%, PGK inhibitor -6.2% and Tb PFK block 1.8%.
COc1cccc(C(C#N)N2CCOCC2)c1 (stereo unspecified) was read as PI4K2A inh 0.3, PI5P4Ka inh 3.2, Pin1 inhibitor -0.5%, PGK inhibitor inactive and Tb PFK block -0.6%.
`CN(Cc1ccccc1)C(=O)c1ccc(NC(=O)Cc2ccc(NC(=O)C3CCN(C(=O)C4CCC4)CC3)cc2)cc1` gave PI4K2A inh -1.6, PI5P4Ka inh -10.1, Pin1 inhibitor 5.3% and PGK inhibitor -5.7%.
`O=C1C=C(NCCc2cc(Br)c(O)c(Br)c2)C(=O)c2ncccc21` gave PI4K2A inh inconclusive, PI5P4Ka inh -73.8*, Pin1 inhibitor inconclusive and PGK inhibitor -20.1%.
For C=CCOc1ccc(/C=C2\C(=N)N3N=C(S(=O)(=O)CC)SC3=NC2=O)cc1OC the results were PI4K2A inh 2.1, PI5P4Ka inh inconclusive, Pin1 inhibitor -3.8%, PGK inhibitor inactive and Tb PFK block 8.4%.
`N=C1S/C(=C\c2ccc(-c3cccc(Cl)c3)o2)C(=O)N1c1nccs1` gave PI4K2A inh -2.5, PI5P4Ka inh -63.2*, Pin1 inhibitor 13.7%, PGK inhibitor -3.7% and Tb PFK block -0.3%.
Screening O=c1cc(N2CCOCC2)[nH]c(=O)n1C1CCCCC1 returned PI4K2A inh 13.4, PI5P4Ka inh 1.5, Pin1 inhibitor -2.9%, PGK inhibitor -2.8% and Tb PFK block -1.4%.
Screening O=C(Nc1ccc(Cl)cc1Cl)c1cccc(N2C(=O)C=CC2=O)c1 returned PI4K2A inh 5.8, PI5P4Ka inh -51.1*, Pin1 inhibitor 22.4%, PGK inhibitor -11.8% and Tb PFK block -3.3%.
Screening Cc1ccccc1-n1c(C)n[nH]c1=S returned PI4K2A inh -5.0, Pin1 inhibitor 1.0% and Tb PFK block 0.9%.
`CCOC(=O)C1(C)CCN1C(=O)c1ccc(OC)cc1OC` (stereo unspecified) gave PI4K2A inh -9.9 and PI5P4Ka inh 1.9.
Cc1ccc(NC(=O)c2cccc(NC(=O)/C=C/c3ccco3)c2)cc1C was read as PI4K2A inh -9.8, PI5P4Ka inh -63.9*, Pin1 inhibitor 55.8%, PGK inhibitor inactive and Tb PFK block -16.9%.
Screening CC(C)Cn1c(=S)[nH]c2cc(C(=O)O)ccc2c1=O returned PI4K2A inh 4.9, PI5P4Ka inh -59.2*, Pin1 inhibitor -0.5%, PGK inhibitor -0.7% and Tb PFK block 1.8%.
`O=c1c(Cl)c(O)c2cccc3c4ccccc4n1c23` gave PI4K2A inh -8.1, PI5P4Ka inh -56.8*, Pin1 inhibitor inconclusive, PGK inhibitor -6.5% and Tb PFK block 0.1%.
`S=c1[nH]nc(-c2ccccc2)o1` gave PI4K2A inh -6.7, PI5P4Ka inh inconclusive, Pin1 inhibitor 0.3%, PGK inhibitor -1.2% and Tb PFK block -0.7%[0.46 µM].
Cc1cc(/C=C2\SC(=S)NC2=O)c(C)n1-c1ccccc1 was read as PI4K2A inh -5.3, PI5P4Ka inh -82.6*, Pin1 inhibitor inconclusive, PGK inhibitor -7.2% and Tb PFK block -4.0%.
`COc1ccc(CCNC(=O)c2ccc3nc(-c4ccco4)c(-c4ccco4)nc3c2)cc1OC` gave PI4K2A inh inconclusive, PI5P4Ka inh -54.7*, Pin1 inhibitor inconclusive, PGK inhibitor 1.0% and Tb PFK block inconclusive.
